Results as given in ChEMBL document CHEMBL3988442, “University of Dundee, Small-Polar-MMV Screening Library” (2021).
For some assays here: Results with a measured potency or affinity are listed apart.

Assays:
Design in all cases: scale not given: direction of the effect not stated beside the values
[1] = target: Protein translocase subunit SecA (Escherichia coli (strain K12)) (UniProt P10408); experiment: Assay to Identify E. coli SecA ATPase Inhibitors; assay type: functional; conditions: 30 µM
Chain of Protein translocase subunit SecA (Escherichia coli (strain K12)) (P10408 whole entry): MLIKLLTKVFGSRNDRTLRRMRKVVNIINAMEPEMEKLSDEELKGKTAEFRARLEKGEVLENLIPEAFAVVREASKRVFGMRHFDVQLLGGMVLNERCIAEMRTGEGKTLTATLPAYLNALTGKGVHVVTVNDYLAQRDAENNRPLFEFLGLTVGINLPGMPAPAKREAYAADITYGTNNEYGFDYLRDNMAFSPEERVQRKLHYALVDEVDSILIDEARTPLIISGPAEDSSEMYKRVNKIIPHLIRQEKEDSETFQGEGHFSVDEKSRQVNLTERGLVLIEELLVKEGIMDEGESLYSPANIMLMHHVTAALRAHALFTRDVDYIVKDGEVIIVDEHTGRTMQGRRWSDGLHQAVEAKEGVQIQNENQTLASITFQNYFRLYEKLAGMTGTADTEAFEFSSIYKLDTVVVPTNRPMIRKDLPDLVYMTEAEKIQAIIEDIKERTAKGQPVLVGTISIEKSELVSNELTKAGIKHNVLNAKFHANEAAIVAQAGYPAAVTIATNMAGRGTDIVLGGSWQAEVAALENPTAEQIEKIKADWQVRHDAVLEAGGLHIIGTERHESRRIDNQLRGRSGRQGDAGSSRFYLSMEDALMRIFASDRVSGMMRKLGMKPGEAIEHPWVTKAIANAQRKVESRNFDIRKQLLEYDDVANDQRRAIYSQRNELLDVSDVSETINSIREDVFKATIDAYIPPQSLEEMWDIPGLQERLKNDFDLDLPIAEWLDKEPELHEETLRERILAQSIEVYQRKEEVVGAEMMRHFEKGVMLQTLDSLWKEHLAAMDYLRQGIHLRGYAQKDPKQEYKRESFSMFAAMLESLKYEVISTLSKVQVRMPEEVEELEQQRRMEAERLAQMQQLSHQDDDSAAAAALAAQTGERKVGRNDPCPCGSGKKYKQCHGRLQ

[2] = target: T1, Ubiquitin-activating enzyme e1, putative (Leishmania donovani (strain BPK282A1)) (UniProt E9BSI1); experiment: Leishmania donovani Ubiquitin Activating Enzyme (LdE1); assay type: functional; conditions: 30 µM
T1 sequence (whole entry): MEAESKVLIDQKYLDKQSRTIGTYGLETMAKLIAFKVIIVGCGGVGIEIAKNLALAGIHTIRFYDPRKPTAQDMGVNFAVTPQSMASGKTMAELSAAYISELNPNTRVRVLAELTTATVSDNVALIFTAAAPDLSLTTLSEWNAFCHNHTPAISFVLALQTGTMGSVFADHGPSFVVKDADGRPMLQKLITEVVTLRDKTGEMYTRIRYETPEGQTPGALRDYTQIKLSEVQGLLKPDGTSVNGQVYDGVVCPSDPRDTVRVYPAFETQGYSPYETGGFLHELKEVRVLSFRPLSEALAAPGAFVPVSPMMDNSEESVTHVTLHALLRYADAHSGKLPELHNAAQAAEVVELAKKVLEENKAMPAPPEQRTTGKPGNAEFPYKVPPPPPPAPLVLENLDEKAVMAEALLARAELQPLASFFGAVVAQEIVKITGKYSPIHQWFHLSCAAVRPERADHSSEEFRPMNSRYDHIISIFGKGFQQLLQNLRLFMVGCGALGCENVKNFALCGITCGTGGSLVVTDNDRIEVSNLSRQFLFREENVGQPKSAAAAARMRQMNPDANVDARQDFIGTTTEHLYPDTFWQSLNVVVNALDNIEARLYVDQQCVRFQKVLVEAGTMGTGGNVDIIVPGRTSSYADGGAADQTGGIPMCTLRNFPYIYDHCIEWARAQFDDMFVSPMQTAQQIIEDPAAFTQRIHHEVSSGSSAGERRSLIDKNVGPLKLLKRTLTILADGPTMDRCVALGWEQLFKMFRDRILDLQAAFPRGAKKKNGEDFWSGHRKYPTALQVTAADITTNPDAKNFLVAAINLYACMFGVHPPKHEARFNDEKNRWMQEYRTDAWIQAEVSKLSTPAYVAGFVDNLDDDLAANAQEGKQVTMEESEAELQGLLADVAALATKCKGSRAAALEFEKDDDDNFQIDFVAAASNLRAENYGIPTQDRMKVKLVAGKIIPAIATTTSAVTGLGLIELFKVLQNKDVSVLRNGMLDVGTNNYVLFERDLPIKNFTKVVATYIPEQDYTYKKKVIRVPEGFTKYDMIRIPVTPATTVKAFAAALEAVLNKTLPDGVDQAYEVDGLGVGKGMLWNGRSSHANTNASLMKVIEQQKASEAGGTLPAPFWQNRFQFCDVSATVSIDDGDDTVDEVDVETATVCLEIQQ

[3] = target: AMP-activated protein kinase, AMPK (Homo sapiens) (UniProt P54646+O43741+P54619+Q9UGJ0+Q9Y478+Q13131+Q9UGI9); experiment: AMP-dependent Kinase enzyme assay. An in vitro enzyme assay that detects ADP turnover that is directly proportional to AMPK activity. This uses naive AMPK that is activated during the assay with MK-8722; assay type: functional; conditions: 30 µM
[4] = target: Sialic acid-binding Ig-like lectin 9 (Homo sapiens) (UniProt Q9Y336); experiment: Hs-Siglec9 ALPHAscreen SOP 20170721; conditions: 10 µM
Chain of Sialic acid-binding Ig-like lectin 9 (Homo sapiens) (Q9Y336 whole entry): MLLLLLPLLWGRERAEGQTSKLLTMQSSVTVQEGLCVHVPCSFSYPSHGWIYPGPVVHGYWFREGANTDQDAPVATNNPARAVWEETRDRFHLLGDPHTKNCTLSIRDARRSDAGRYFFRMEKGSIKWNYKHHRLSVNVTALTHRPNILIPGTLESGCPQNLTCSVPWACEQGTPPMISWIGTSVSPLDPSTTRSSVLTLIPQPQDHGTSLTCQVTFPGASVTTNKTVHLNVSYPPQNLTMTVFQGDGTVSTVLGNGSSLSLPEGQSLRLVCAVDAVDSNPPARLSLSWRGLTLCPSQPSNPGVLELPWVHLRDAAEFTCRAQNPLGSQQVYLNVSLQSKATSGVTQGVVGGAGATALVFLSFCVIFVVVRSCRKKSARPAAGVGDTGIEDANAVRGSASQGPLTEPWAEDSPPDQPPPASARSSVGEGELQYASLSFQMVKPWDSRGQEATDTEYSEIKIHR

[5] = tested on: Trypanosoma cruzi; experiment: Trypanosoma cruzi phosphomannomutase and mannose-1-phosphate guanylyltransferase assay; assay type: functional; conditions: 10 µM
[6] = target: T2, Arginase-2, mitochondrial (Homo sapiens) (UniProt P78540); experiment: in vitro enzyme assay to detect the production of urea directly proportional to the activity of Arginase II; assay type: functional; conditions: 33.3 µM; further: in the data most compounds retested in dose-response had high values
T2 sequence (whole entry): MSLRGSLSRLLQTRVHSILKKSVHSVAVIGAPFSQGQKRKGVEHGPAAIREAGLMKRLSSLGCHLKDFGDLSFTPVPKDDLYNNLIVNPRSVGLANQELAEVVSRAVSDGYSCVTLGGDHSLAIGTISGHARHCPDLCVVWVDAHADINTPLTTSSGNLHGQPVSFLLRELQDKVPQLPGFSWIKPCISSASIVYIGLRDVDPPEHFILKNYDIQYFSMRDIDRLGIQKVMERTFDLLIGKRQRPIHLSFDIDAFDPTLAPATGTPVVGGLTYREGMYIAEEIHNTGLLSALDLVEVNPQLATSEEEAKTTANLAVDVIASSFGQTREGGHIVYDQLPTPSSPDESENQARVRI

[7] = target: T3, Proteasome subunit beta (Trypanosoma cruzi) (UniProt O96673); experiment: Trypanosoma cruzi proteasome chymotrypsin-like activity (TcProtChymo) assay.; further: in the data most compounds retested in dose-response had high values; assay type: functional; conditions: 9.37 µM
T3 sequence (whole entry): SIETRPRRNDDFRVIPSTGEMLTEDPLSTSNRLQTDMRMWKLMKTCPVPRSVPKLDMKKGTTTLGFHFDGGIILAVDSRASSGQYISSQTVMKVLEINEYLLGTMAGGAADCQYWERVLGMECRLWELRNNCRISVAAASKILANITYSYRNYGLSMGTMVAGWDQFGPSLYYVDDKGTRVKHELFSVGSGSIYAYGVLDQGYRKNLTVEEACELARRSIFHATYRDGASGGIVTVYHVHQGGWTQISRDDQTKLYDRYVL

[8] = species: Homo sapiens; experiment: To identify inhibition of the IFN signalling (Jak-Stat) pathway via expression of an eGFP reporter gene under the control of an IFN-stimulated response element (ISRE) containing MxA promoter.; assay type: functional; conditions: 30 µM
[9] = target: T4, Tyrosyl-tRNA synthetase, putative (Trypanosoma cruzi (strain CL Brener)) (UniProt Q4DSP6); experiment: Trypanosoma cruzi tyrosyl tRNA synthetase (TcYRS) _High Tyrosine SOP; assay type: functional; conditions: 30 µM; further: in the data most compounds retested in dose-response had high values
T4 sequence (whole entry): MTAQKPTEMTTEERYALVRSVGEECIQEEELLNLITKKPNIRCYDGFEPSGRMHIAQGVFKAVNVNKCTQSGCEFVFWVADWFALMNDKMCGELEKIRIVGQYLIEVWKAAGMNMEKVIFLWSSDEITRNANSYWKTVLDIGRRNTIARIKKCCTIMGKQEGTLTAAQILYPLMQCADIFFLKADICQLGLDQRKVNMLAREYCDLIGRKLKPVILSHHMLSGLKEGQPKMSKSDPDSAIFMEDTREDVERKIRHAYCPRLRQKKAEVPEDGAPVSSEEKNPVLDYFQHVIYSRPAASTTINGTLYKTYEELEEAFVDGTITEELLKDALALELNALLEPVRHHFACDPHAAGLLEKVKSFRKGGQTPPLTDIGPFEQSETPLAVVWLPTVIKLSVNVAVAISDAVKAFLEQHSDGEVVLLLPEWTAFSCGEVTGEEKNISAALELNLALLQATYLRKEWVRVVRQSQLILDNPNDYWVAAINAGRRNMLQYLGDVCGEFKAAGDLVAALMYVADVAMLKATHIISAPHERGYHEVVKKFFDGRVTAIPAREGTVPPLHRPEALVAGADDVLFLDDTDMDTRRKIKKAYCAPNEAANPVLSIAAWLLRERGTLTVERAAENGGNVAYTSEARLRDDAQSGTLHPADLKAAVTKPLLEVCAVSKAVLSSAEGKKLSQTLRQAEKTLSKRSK

[10] = target: T4, Tyrosyl-tRNA synthetase, putative (Trypanosoma cruzi (strain CL Brener)); experiment: Trypanosoma cruzi tyrosyl tRNA synthetase (TcYRS) SOP; assay type: functional; conditions: 30 µM
[11] = target: Chromo domain-containing protein 1 (Saccharomyces cerevisiae (strain ATCC 204508 / S288c) (Baker's yeast)) (UniProt P32657); experiment: ScCHD-1 Enzyme Inhibition Assay; assay type: functional; conditions: 30 µM; further: in the data most compounds retested in dose-response had high values
Chain of Chromo domain-containing protein 1 (Saccharomyces cerevisiae (strain ATCC 204508 / S288c) (Baker's yeast)) (P32657 whole entry, the tested form may be a part): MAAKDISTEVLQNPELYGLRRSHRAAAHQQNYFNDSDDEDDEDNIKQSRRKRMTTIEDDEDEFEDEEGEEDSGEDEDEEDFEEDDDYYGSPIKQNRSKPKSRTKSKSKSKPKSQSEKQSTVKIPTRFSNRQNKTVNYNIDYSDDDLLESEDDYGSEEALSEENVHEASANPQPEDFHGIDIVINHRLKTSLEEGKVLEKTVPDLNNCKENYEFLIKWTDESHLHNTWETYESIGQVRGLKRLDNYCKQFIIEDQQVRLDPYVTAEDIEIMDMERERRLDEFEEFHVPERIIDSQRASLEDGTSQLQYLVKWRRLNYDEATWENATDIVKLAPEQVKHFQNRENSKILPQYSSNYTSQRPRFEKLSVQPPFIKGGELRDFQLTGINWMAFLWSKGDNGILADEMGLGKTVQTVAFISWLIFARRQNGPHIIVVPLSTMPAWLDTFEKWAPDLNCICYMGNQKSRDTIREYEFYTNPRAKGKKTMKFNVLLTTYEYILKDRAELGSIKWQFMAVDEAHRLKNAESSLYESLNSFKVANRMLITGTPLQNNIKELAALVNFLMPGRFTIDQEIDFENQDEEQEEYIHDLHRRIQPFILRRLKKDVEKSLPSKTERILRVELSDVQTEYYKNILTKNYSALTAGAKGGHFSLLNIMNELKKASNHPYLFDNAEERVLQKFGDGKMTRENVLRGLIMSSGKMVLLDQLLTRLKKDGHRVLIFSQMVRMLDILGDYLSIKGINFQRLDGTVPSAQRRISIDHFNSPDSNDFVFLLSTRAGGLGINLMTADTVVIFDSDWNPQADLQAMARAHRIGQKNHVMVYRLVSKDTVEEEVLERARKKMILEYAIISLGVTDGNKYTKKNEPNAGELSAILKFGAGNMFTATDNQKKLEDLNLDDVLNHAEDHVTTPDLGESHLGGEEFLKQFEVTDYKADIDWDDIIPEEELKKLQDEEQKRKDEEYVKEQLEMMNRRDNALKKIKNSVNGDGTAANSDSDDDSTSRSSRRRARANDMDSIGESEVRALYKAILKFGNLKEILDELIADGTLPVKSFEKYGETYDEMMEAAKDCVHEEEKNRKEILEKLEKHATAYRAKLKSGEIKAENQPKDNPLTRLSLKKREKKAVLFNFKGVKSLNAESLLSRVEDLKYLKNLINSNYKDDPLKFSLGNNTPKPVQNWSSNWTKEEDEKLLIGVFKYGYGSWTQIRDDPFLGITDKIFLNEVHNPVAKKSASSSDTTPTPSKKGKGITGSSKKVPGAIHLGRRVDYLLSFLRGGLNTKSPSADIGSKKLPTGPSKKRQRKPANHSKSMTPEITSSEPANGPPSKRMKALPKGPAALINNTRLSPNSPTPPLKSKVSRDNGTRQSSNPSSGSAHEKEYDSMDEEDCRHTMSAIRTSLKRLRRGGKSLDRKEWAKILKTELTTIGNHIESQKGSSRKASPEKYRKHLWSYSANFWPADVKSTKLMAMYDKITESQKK

SMILES	Percent Effect [1] [%]	Percent Effect [2] [%]	Percent Effect [3] [%]	Percent Effect [4] [%]	Percent Effect [5] [%]	Percent Effect [6] [%]	Percent Effect [7] [%]	Percent Effect [8] [%]	Percent Effect [9] [%]	Percent Effect [10] [%]	Percent Effect [11] [%]
COc1cccc(CNC(=O)C(c2cccc(F)c2)N2CCOCC2)c1 (configuration not stated)	-6.42	18.4	-1.09	6.14	2.82	-5.92	4.12	5.78	6.38	18.2	-11.1
O=C(CC1CC1)N1CCC2(CC1)CN(c1ncccn1)CCO2	-2.48	2.67	5.17	6.83	-6.89	-5.83	5.9	9.78	-5.32	-1.28	-7.95
O=S1(=O)COCCN1Cc1ccc(Cl)c(F)c1	0.108	16.2	-3.31	17.6	3.28	2.38	14.7	0.549	5.82	14.6	-5.23
CN(Cc1cnn(C)c1)C(=O)c1ccc(=O)n(C)n1	-3.21	7.89	2.81	-2.3	5.16	-5.92	12.9	9.62	6.38	10.4	-4.41
Cc1cc(C)n(CC2CCCN2C(=O)c2ccc3c(c2)nnn3C)n1 (configuration not stated)	-3.73	8.22	-3.73	-4.94	-2.94	7.27	14.9	-9.03	3.23	7.5	-4.89
CN(C)S(=O)(=O)N1CC[C@@H]2CN(Cc3cnn(C)c3)C[C@@H]2C1	-6.2	-2.6	26.8	-2.67	-4.63	0.645	0.696	33.3	-1.06	-1.28	-3.27
COc1c(CNCc2ccc(N(C)C)nc2)c(C(C)C)nn1C	-3.16	13.2	-3.28	6.83	6.39	4.6	6.01	13.5	5.39	17.1	-12.6
Cn1ccnc1CN1CCC2(CC1)CC(Oc1cccnc1)C2	-2.04	8	4.85	10.2	-1.35	-23.8	1.88	6.63	10.4	22.5	-6.08
CNC(=O)Nc1cc(-c2ccc(Br)cc2)nn1CCO	-6.67	10.5	0.242	1.93	5.94	-16.6	3.16	-5.7	4.25	2.6	-2.66
Cc1cnn(CC2CN(Cc3nnc(-c4occc4C)o3)CCO2)c1 (configuration not stated)	-3.52	10.8	142	-3.99	3.06	-0.924	-0.898	16	7.92	23.2	-5.94
O=C(c1cc(COc2ccc3c(c2)OCO3)[nH]n1)N1CC=CC1CO (configuration not stated)	-3.88	-2.74	9.97	22.3	-5.36	0.399	15.3	9.04	3.12	-8.64	0.567
COc1ncccc1NC(=O)N1CCC(CN2CCOCC2)CC1	2.03	2.67	-10.3	11.1	5.55	17.7	7.15	-13.1	2.73	6.17	0.459
CCc1ccc(C(=O)NC2CCN(c3cnn(C)c3)C2=O)o1 (configuration not stated)	-6.02	2.7	-5.86	6.69	8.11	-0.744	8.84	-0.708	3.23	11.1	-7.33
Cc1ncsc1CN1C[C@@H]2COC[C@]2(C(=O)NCC2CC2)C1	-0.435	0	8.5	2.51	-4.33	5.83	-1.15	25.1	2.13	1.28	10.8
O=C(Cc1ccc2c(c1)CCCC2)NCCc1ccccn1	-2.72	-7.89	-4.68	-1.25	0.0934	1.44	16.2	12.1	7.39	23.5	-7.01
CCn1nc(C(C)C)cc1C(=O)NCCCOC	-2.71	6.94	0.234	-3.62	6.51	-1.77	14.7	-30.8	4.21	12.8	-4.31
CSc1ccsc1C(=O)N1CCN(CC(C)(C)O)CC1	-4.54	8.86	0.454	1.08	1.13	-4.95	4.29	3.01	4.17	-25.3	-14.7
CC(C)n1ccnc1CN1CCCN(C(=O)COC2CCCC2)CC1	-2.6	3.8	6.6	4.27	-1.74	-2.8	4.29	2.51	-1.04	2.53	-6.72
Cc1cnnn1Cc1ncn2c1CN(Cc1cccs1)CCC2	-5.14	2.7	-2.96	-6.54	-5.18	-0.955	15.3	14.8	2.16	5.13	-3.69
Cc1cnn(CC2CCCN2Cc2nccn2C)c1 (configuration not stated)	-3.05	-16.5	-3.78	-0.409	3.59	1.5	3.94	4.67	4.17	5.06	-13.2
CCN(CC1CCOC1)C(=O)c1ccccc1N1CCOCC1 (configuration not stated)	-3.71	23.7	-4.13	-10.1	-3.08	1.8	4.82	12.3	5.42	11.1	-5.45
CCNC(=O)N1CCCCC1CCNS(C)(=O)=O (configuration not stated)	-1.55	5.41	-3.93	3.76	8.3	-3.33	13.3	6.93	7.94	9.76	-1.52
